# PubChem BioAssay
# Potency and affinity values are given separately. A number with no mark means an inactive call. The rule behind the calls is not given here.
# Experiment: toxicity toward immortalized ovarian surface epithelium – cell-based, plate reader, dry powder samples, cytotoxicity control for PAX8 inhibitor project, dose response (AID 743045);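 note: 0% = neutral control median and -100% = positive control median; more negative values mean more cell killing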
# Settings: IOSE-T80 ovarian epithelial cells; series mostly up to 35 µM; activity change, negative = cytotoxicity: at the top concentration
row,Structure (SMILES),"activity change, negative = cytotoxicity"
1,C[C@H](CO)N1C[C@H](C)[C@H](CN(C)Cc2ccc(Cl)c(Cl)c2)Oc2c(NS(=O)(=O)c3ccc(Cl)cc3)cccc2C1=O,4.49%
2,C[C@@H]1CN([C@H](C)CO)C(=O)c2cc(NC(=O)c3ccncc3)ccc2O[C@@H](C)CCCCO[C@H]1CN(C)Cc1ccc(C(F)(F)F)cc1,10.5%
3,C[C@@H]1CN([C@@H](C)CO)C(=O)c2cc(NS(=O)(=O)c3ccc(Cl)cc3)ccc2O[C@@H](C)CCCCO[C@H]1CN(C)Cc1ccc(C(F)(F)F)cc1,0.24%
4,C[C@H]1CCCCO[C@@H](CN(C)C(=O)c2ccccc2)[C@@H](C)CN([C@@H](C)CO)C(=O)c2cc(NC(=O)Nc3ccc(C(F)(F)F)cc3)ccc2O1,16.1%
5,C[C@@H]1CN([C@@H](C)CO)C(=O)c2cc(NS(=O)(=O)c3ccccc3)ccc2O[C@@H](C)CCCCO[C@@H]1CN(C)Cc1ccc(C(F)(F)F)cc1,16.5%
6,C[C@@H]1CN([C@H](C)CO)C(=O)c2cc(NC(=O)Nc3ccccc3)ccc2O[C@@H](C)CCCCO[C@H]1CN(C)Cc1ccc(Cl)c(Cl)c1,-2.02%
7,C[C@@H]1CCCCO[C@@H](CN(C)Cc2ccc(Cl)c(Cl)c2)[C@H](C)CN([C@@H](C)CO)C(=O)c2cc(NC(=O)Cc3ccccc3)ccc2O1,-9.04%
8,C[C@H]1CCCCO[C@H](CN(C)S(=O)(=O)c2ccc(Cl)cc2)[C@@H](C)CN([C@@H](C)CO)C(=O)c2cc(NS(=O)(=O)c3ccc(Cl)cc3)ccc2O1,15.2%
9,C[C@@H]1CN([C@@H](C)CO)C(=O)c2cc(NC(=O)c3ccccc3)ccc2O[C@@H](C)CCCCO[C@H]1CN(C)Cc1ccc(C(F)(F)F)cc1,-8.86%
10,C[C@@H]1CCCCO[C@H](CN(C)C)[C@H](C)CN([C@H](C)CO)C(=O)c2cc(NC(=O)Nc3cccc4ccccc34)ccc2O1,0.799%
11,C[C@H](CO)N1C[C@H](C)[C@@H](CN(C)C(=O)NC2CCCCC2)Oc2cc(C#Cc3ccc(F)cc3)ccc2S1(=O)=O,18%
12,C[C@H]1CCCCO[C@@H](CN(C)C(=O)Nc2ccc(C(F)(F)F)cc2)[C@@H](C)CN([C@@H](C)CO)C(=O)c2cc(NS(=O)(=O)c3cn(C)cn3)ccc2O1,-0.321%
13,COc1ccccc1-c1ccc2c(c1)O[C@H](CN(C)Cc1ccc3c(c1)OCO3)[C@H](C)CN([C@@H](C)CO)S2(=O)=O,16.4%
14,C[C@@H]1CCCCO[C@H](CN(C)C(=O)NC2CCCCC2)[C@@H](C)CN([C@@H](C)CO)C(=O)c2cc(NC(=O)Nc3ccc(C(F)(F)F)cc3)ccc2O1,7.7%
15,C[C@@H]1CN([C@@H](C)CO)C(=O)Cc2cc(NS(=O)(=O)c3ccc(F)cc3)ccc2O[C@H]1CN(C)Cc1ccc(Oc2ccccc2)cc1,3.22%

# Experiment: A2780 cell killing – plate reader, dry powder samples, cytotoxicity control, dose response (AID 743046);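 note: 0% = neutral control wells and -100% = cytotoxic reference compound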
# Settings: A2780 ovarian cancer cytotoxicity; series mostly up to 35 µM; activity change, negative = cytotoxicity: at the top concentration
row,Structure (SMILES),"activity change, negative = cytotoxicity"
1,C[C@@H]1CCCCO[C@H](CN(C)C(=O)Nc2ccc(C(F)(F)F)cc2)[C@H](C)CN([C@@H](C)CO)C(=O)c2cc(NS(=O)(=O)c3ccc(Cl)cc3)ccc2O1,-13.1%
2,C[C@H](O)C#Cc1cnc2c(c1)C(=O)N([C@H](C)CO)C[C@H](C)[C@H](CN(C)Cc1ccc(-c3ccccc3)cc1)O2,5.73%
3,Cc1ccc(S(=O)(=O)N(C)C[C@@H]2Oc3cc(C#Cc4ccncc4)ccc3S(=O)(=O)N([C@@H](C)CO)C[C@H]2C)cc1,30.2%
4,O=C(C[C@@H]1C[C@H]2c3cc(NC(=O)C4CCOCC4)ccc3O[C@H]2[C@H](CO)O1)NCc1ccc(Oc2ccccc2)cc1,-10.1%
5,C[C@@H]1CCCCO[C@@H](CN(C)Cc2ccc(C(F)(F)F)cc2)[C@H](C)CN([C@H](C)CO)C(=O)c2cc(NS(=O)(=O)c3ccc(Cl)cc3)ccc2O1,-22.1%
6,Cc1ccc(S(=O)(=O)N(C)C[C@H]2OCCCC[C@@H](C)Oc3ccc(NS(=O)(=O)c4ccc(F)cc4)cc3C(=O)N([C@@H](C)CO)C[C@H]2C)cc1,-7.65% [at 30 µM]
7,C[C@@H]1CCCCO[C@H](CN(C)C(=O)Cc2ccccc2)[C@H](C)CN([C@@H](C)CO)C(=O)c2cc(NC(=O)Nc3ccc(C(F)(F)F)cc3)ccc2O1,21.3%
8,Cc1ccc(S(=O)(=O)Nc2ccc3c(c2)C(=O)N([C@H](C)CO)C[C@H](C)[C@H](CN(C)C(=O)c2ccccc2)OCCCC[C@H](C)O3)cc1,1.36%
9,COc1ccc(S(=O)(=O)Nc2ccc3c(c2)CC(=O)N([C@H](C)CO)C[C@H](C)[C@@H](CN(C)Cc2ccc(-c4ccccc4)cc2)O3)cc1,-0.136%
10,C[C@@H]1CCCCO[C@H](CN(C)S(=O)(=O)c2ccc(Cl)cc2)[C@@H](C)CN([C@@H](C)CO)C(=O)c2cc(NC(=O)CCC(F)(F)F)ccc2O1,1.58%
11,Cc1ccc(S(=O)(=O)Nc2ccc3c(c2)C(=O)N([C@@H](C)CO)C[C@@H](C)[C@H](CN(C)Cc2ccc(Cl)c(Cl)c2)OCCCC[C@@H](C)O3)cc1,-11.4%
12,CN1c2ccc(-c3ccc(C#N)cc3)cc2[C@@H]2[C@@H](CCN2C(=O)NC2CCCCC2)[C@@H]1CO,25.9%
13,C[C@H]1CCCCO[C@H](CN(C)C(=O)Nc2ccc(C(F)(F)F)cc2)[C@@H](C)CN([C@@H](C)CO)C(=O)c2cc(NC(=O)c3ccncc3)ccc2O1,1.34%
14,COc1ccccc1S(=O)(=O)N(C)C[C@@H]1Oc2cc(C#CCC3CCCC3)ccc2S(=O)(=O)N([C@@H](C)CO)C[C@@H]1C,14.1%
15,C[C@@H]1CN([C@H](C)CO)C(=O)c2cc(NC(=O)Nc3ccc(F)cc3)ccc2O[C@@H](C)CCCCO[C@H]1CN(C)C(=O)Nc1ccc(F)cc1,1.52%
16,Cc1ccc(S(=O)(=O)N(C)C[C@H]2Oc3ccc(NC(=O)Nc4ccc(C(F)(F)F)cc4)cc3CC(=O)N([C@H](C)CO)C[C@@H]2C)cc1,149%
17,CCCN(C)C[C@H]1OCCCC[C@@H](C)Oc2ccc(NC(=O)c3ccccc3)cc2C(=O)N([C@H](C)CO)C[C@H]1C,26.7%
18,C[C@@H]1CN([C@H](C)CO)S(=O)(=O)c2ccc(C#Cc3ccncc3)cc2O[C@H]1CN(C)C(=O)Nc1ccc2c(c1)OCO2,25.7%
19,C[C@@H]1CN([C@H](C)CO)C(=O)c2cc(NC(=O)Nc3ccc(C(F)(F)F)cc3)ccc2O[C@@H](C)CCCCO[C@H]1CN(C)Cc1ccc(Cl)c(Cl)c1,-0.748%
20,C[C@H](CO)N1C[C@H](C)[C@H](CN(C)C(=O)NC2CCCCC2)OCCCC[C@H](C)Oc2ccc(NC(=O)Nc3ccc(C(F)(F)F)cc3)cc2C1=O,10.2%

row,Structure (SMILES),"activity change, negative = cytotoxicity"
1,C[C@@H]1CN([C@H](C)CO)C(=O)Cc2cc(NC(=O)Nc3ccc(F)cc3)ccc2O[C@@H]1CN(C)Cc1ccc(Cl)c(Cl)c1,13.6%
2,C[C@@H]1CN([C@@H](C)CO)C(=O)c2ccccc2-c2ccccc2CO[C@H]1CN(C)Cc1ccccc1C(F)(F)F,16.2%
3,Cc1ccc(S(=O)(=O)Nc2ccc3c(c2)C(=O)N([C@@H](C)CO)C[C@H](C)[C@@H](CN(C)C(=O)Nc2ccc(C(F)(F)F)cc2)OCCCC[C@H](C)O3)cc1,30.8%
4,Cc1ccc(S(=O)(=O)N(C)C[C@@H]2Oc3c(NC(=O)c4ccc(-c5nccs5)cc4)cccc3C(=O)N([C@@H](C)CO)C[C@@H]2C)cc1,72.9%
5,C[C@@H]1CN([C@H](C)CO)C(=O)Cc2cc(NC(=O)Cc3ccccc3)ccc2O[C@@H]1CN(C)Cc1ccc(C(F)(F)F)cc1,9%
6,C[C@H](CO)N1C[C@H](C)[C@H](CN(C)Cc2ccc(Cl)c(Cl)c2)Oc2c(NS(=O)(=O)c3ccc(Cl)cc3)cccc2C1=O,21.6%
7,C[C@@H]1CN([C@H](C)CO)C(=O)c2cc(NC(=O)c3ccncc3)ccc2O[C@@H](C)CCCCO[C@H]1CN(C)Cc1ccc(C(F)(F)F)cc1,14.7%
8,C[C@@H]1CN([C@@H](C)CO)C(=O)c2cc(NS(=O)(=O)c3ccc(Cl)cc3)ccc2O[C@@H](C)CCCCO[C@H]1CN(C)Cc1ccc(C(F)(F)F)cc1,-4.78%
9,C[C@H]1CCCCO[C@@H](CN(C)C(=O)c2ccccc2)[C@@H](C)CN([C@@H](C)CO)C(=O)c2cc(NC(=O)Nc3ccc(C(F)(F)F)cc3)ccc2O1,0.001%
10,C[C@@H]1CN([C@@H](C)CO)C(=O)c2cc(NS(=O)(=O)c3ccccc3)ccc2O[C@@H](C)CCCCO[C@@H]1CN(C)Cc1ccc(C(F)(F)F)cc1,18.8%
11,C[C@@H]1CN([C@H](C)CO)C(=O)c2cc(NC(=O)Nc3ccccc3)ccc2O[C@@H](C)CCCCO[C@H]1CN(C)Cc1ccc(Cl)c(Cl)c1,-3.54%
12,C[C@@H]1CCCCO[C@@H](CN(C)Cc2ccc(Cl)c(Cl)c2)[C@H](C)CN([C@@H](C)CO)C(=O)c2cc(NC(=O)Cc3ccccc3)ccc2O1,18.7% [at 16 µM]
13,C[C@H]1CCCCO[C@H](CN(C)S(=O)(=O)c2ccc(Cl)cc2)[C@@H](C)CN([C@@H](C)CO)C(=O)c2cc(NS(=O)(=O)c3ccc(Cl)cc3)ccc2O1,-7.24%
14,C[C@@H]1CN([C@@H](C)CO)C(=O)c2cc(NC(=O)c3ccccc3)ccc2O[C@@H](C)CCCCO[C@H]1CN(C)Cc1ccc(C(F)(F)F)cc1,-32.6%
15,C[C@@H]1CCCCO[C@H](CN(C)C)[C@H](C)CN([C@H](C)CO)C(=O)c2cc(NC(=O)Nc3cccc4ccccc34)ccc2O1,-2.77%
16,C[C@H](CO)N1C[C@H](C)[C@@H](CN(C)C(=O)NC2CCCCC2)Oc2cc(C#Cc3ccc(F)cc3)ccc2S1(=O)=O,5.44%
17,C[C@H]1CCCCO[C@@H](CN(C)C(=O)Nc2ccc(C(F)(F)F)cc2)[C@@H](C)CN([C@@H](C)CO)C(=O)c2cc(NS(=O)(=O)c3cn(C)cn3)ccc2O1,5.54%
18,COc1ccccc1-c1ccc2c(c1)O[C@H](CN(C)Cc1ccc3c(c1)OCO3)[C@H](C)CN([C@@H](C)CO)S2(=O)=O,28.9%
19,C[C@@H]1CCCCO[C@H](CN(C)C(=O)NC2CCCCC2)[C@@H](C)CN([C@@H](C)CO)C(=O)c2cc(NC(=O)Nc3ccc(C(F)(F)F)cc3)ccc2O1,13.3%
20,C[C@@H]1CN([C@@H](C)CO)C(=O)Cc2cc(NS(=O)(=O)c3ccc(F)cc3)ccc2O[C@H]1CN(C)Cc1ccc(Oc2ccccc2)cc1,19.2%
